Data taken from PMC7862700, “An all-to-all approach to the identification of sequence-specific readers for epigenetic DNA modifications on cytosine”.

How the values were obtained:
Assay in all cases: DAPPL (digital affinity profiling via proximity ligation, sequencing); 10 mM Tris-HCl pH 7.5, 50 mM NaCl, 1 mM DTT, 4% glycerol, room temperature, 30 min; GST-TFs on glutathione beads, 16-mer random dsDNA library, 0.1% formaldehyde crosslink after washing; high values mean tight binding
FEV = biological target: T1, FEV (Homo sapiens, UniProt Q99581 1-238); conditions: protein: recombinant; tags: N-terminal GST; dsDNA, one strand shown
T1 sequence: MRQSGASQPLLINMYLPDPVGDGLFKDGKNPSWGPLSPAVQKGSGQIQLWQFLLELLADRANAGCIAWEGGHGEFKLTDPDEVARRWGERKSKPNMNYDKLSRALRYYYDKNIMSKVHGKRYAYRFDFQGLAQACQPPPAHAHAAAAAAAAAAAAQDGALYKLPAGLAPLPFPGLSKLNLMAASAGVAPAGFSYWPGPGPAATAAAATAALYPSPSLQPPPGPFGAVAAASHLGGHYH
Procedure, shortened: (§1)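 Human transcription factors were made in yeast as GST fusions, captured on glutathione beads and barcoded with DNA. With a tag-only sample included, the pool was incubated with 200 nmole of a random double-stranded 16-mer DNA library in Tris/NaCl/DTT/glycerol buffer at room temperature for 30 min, then crosslinked with 0.1% formaldehyde after washing, ligated by proximity, amplified and sequenced. For binding signal, each hexamer's read frequency for a factor is divided by its frequency for the tag-only sample.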

ETV5 = ETV5 (Homo sapiens, UniProt P41161 1-510); conditions: protein: recombinant; tags: N-terminal GST; dsDNA, one strand shown
Sequence of ETV5 (P41161 whole entry): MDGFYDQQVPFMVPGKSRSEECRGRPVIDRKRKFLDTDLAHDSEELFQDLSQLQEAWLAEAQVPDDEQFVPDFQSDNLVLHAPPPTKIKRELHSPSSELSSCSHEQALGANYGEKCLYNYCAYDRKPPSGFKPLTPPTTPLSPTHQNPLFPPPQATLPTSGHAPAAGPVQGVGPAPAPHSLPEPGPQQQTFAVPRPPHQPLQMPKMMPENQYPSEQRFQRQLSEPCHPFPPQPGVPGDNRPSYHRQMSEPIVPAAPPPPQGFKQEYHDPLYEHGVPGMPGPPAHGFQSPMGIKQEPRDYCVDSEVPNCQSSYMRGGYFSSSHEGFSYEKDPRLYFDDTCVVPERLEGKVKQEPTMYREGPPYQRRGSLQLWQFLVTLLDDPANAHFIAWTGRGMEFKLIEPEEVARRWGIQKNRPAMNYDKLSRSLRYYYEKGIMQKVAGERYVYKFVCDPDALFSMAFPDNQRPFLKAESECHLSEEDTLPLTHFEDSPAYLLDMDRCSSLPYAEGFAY
Procedure, shortened: as §1

HSF1 = HSF1 (Homo sapiens, UniProt Q00613 1-529); conditions: protein: recombinant; tags: N-terminal GST; chain copies: 3; dsDNA, one strand shown
Sequence of HSF1 (Q00613 whole entry): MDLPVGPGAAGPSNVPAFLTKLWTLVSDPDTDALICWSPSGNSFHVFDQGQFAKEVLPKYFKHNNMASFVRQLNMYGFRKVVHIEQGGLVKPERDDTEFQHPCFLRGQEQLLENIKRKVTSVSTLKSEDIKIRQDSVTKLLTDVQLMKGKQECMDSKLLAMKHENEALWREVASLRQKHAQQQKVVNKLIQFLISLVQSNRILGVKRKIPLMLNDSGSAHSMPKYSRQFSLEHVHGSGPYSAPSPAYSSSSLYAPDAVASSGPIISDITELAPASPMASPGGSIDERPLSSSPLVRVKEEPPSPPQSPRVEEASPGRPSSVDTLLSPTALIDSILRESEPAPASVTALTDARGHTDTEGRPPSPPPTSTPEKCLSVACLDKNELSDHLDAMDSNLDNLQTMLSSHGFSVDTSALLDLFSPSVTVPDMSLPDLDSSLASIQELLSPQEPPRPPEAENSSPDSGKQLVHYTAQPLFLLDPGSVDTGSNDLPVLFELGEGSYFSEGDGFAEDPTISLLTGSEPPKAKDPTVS
Procedure, shortened: as §1

SPIC = biological target: T2, SPIC (Homo sapiens, UniProt Q8N5J4 1-248); conditions: protein: recombinant; tags: N-terminal GST; dsDNA, one strand shown
T2 sequence: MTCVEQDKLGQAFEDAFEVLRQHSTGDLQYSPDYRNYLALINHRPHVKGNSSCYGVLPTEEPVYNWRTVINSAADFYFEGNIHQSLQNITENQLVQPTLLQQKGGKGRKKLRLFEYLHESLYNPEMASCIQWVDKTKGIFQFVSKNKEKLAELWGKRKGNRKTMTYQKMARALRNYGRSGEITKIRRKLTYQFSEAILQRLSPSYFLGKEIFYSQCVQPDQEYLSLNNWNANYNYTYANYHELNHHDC
Procedure, shortened: as §1

ELF4 = ELF4 (Homo sapiens, UniProt Q99607 1-663); conditions: protein: recombinant; tags: N-terminal GST; dsDNA, one strand shown
Sequence of ELF4 (Q99607 whole entry): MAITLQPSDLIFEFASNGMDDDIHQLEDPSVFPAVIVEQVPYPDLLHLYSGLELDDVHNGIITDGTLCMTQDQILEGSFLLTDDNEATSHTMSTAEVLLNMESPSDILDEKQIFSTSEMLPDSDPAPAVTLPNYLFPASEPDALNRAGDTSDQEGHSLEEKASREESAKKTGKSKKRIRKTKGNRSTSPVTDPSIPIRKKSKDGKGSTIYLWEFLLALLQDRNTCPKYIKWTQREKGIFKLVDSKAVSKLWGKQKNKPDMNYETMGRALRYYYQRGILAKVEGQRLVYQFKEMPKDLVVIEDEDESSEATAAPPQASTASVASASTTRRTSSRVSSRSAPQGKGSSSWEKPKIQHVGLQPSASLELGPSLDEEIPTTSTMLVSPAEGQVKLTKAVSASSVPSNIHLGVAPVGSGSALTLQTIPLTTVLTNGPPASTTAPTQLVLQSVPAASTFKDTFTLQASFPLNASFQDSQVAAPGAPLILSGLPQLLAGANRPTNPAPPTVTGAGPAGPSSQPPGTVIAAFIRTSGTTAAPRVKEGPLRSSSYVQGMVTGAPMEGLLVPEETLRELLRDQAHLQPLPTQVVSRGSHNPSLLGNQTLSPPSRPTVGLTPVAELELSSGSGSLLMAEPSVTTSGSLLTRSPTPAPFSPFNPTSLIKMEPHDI
Procedure, shortened: as §1

ELK4 = biological target: T3, ELK4 (Homo sapiens, UniProt P28324-2 1-405); conditions: protein: recombinant; tags: N-terminal GST; dsDNA, one strand shown
T3 sequence: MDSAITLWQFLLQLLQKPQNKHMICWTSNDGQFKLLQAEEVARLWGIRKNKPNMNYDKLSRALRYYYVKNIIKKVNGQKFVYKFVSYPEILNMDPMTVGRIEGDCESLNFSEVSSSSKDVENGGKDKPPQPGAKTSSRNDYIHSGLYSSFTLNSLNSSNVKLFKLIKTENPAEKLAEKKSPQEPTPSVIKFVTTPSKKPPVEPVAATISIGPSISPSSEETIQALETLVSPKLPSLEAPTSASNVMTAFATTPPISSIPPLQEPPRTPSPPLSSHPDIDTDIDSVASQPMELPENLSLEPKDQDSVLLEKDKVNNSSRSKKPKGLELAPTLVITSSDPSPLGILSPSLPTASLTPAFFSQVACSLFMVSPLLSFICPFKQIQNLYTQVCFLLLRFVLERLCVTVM
Procedure, shortened: as §1

ETV2 = biological target: T4, ETV2 (Homo sapiens, UniProt O00321 1-342); conditions: protein: recombinant; tags: N-terminal GST; dsDNA, one strand shown
T4 sequence: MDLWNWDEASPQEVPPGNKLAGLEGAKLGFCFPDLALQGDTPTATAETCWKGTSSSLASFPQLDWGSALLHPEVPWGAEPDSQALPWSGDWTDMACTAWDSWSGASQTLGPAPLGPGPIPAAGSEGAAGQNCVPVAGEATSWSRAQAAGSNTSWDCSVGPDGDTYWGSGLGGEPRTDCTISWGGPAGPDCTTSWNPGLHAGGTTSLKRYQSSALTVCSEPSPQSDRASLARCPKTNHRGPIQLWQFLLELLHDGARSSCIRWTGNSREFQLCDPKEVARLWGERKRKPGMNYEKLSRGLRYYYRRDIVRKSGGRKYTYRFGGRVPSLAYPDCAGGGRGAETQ
Procedure, shortened: as §1

ELF3 = biological target: T5, ELF3 (Homo sapiens, UniProt P78545 1-371); conditions: protein: recombinant; tags: N-terminal GST; dsDNA, one strand shown
T5 sequence: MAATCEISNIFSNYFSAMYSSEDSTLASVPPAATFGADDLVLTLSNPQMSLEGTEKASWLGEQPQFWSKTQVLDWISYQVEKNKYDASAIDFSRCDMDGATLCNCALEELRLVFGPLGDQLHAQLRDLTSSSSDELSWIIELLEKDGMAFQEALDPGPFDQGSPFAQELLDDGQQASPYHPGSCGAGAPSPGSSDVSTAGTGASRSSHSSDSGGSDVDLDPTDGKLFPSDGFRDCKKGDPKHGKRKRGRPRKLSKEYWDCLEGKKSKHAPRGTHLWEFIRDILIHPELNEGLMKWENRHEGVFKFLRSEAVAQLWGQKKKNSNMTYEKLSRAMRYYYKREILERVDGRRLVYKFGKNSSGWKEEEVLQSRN
Procedure, shortened: as §1

CRX = CRX (Homo sapiens, UniProt O43186 1-299); conditions: protein: recombinant; tags: N-terminal GST; dsDNA, one strand shown
Sequence of CRX (O43186 whole entry): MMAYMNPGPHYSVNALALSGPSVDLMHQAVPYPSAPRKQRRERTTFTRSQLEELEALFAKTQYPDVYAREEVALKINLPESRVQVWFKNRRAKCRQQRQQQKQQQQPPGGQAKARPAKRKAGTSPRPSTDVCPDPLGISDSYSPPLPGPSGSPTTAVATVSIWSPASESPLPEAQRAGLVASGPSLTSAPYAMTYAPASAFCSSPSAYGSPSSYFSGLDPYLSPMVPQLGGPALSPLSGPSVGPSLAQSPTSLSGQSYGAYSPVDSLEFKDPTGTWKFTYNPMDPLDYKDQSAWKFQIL
Procedure, shortened: as §1

ETV1 = ETV1 (Homo sapiens, UniProt P50549 1-477); conditions: protein: recombinant; tags: N-terminal GST; dsDNA, one strand shown
Sequence of ETV1 (P50549 whole entry): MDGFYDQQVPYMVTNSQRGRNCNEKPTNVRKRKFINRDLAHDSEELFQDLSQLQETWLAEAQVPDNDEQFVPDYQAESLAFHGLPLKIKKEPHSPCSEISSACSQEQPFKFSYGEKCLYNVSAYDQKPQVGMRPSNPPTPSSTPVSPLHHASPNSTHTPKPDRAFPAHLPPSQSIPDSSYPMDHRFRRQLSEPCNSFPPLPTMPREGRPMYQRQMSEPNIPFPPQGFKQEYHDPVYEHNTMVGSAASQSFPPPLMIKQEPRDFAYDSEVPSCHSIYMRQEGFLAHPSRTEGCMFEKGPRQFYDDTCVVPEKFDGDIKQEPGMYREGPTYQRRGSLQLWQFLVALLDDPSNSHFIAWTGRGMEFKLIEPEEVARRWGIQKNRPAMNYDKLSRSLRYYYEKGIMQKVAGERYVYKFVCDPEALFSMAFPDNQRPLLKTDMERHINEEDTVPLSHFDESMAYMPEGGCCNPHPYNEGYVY
Procedure, shortened: as §1

ERF = biological target: T6, ERF (Homo sapiens, UniProt P50548 1-548); conditions: protein: recombinant; tags: N-terminal GST; dsDNA, one strand shown
T6 sequence: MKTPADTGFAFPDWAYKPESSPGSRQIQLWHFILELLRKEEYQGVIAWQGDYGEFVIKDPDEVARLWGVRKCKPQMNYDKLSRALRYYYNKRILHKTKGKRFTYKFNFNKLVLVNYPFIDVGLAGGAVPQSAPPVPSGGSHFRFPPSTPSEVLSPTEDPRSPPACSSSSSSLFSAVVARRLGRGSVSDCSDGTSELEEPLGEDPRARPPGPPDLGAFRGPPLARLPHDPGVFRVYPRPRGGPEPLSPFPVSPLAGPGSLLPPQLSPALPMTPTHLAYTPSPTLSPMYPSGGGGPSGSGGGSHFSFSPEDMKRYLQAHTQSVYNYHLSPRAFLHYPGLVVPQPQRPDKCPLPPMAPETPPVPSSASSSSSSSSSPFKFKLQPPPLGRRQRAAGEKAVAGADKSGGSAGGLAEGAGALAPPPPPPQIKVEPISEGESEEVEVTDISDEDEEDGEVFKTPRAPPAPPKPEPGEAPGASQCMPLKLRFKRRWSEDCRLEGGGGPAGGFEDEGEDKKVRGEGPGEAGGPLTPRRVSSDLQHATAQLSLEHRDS
Procedure, shortened: as §1

ETV3L = biological target: T7, ETV3L (Homo sapiens, UniProt Q6ZN32 1-361); conditions: protein: recombinant; tags: N-terminal GST; dsDNA, one strand shown
T7 sequence: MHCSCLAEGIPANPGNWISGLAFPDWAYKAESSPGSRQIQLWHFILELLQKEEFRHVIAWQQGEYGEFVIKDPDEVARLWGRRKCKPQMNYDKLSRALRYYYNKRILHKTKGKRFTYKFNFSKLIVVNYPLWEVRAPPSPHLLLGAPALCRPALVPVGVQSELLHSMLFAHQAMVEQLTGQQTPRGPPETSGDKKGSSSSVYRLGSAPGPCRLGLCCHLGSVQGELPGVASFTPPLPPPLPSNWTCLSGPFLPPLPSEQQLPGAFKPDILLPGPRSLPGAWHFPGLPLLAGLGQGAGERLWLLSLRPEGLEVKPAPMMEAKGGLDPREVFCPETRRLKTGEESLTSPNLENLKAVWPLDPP
Procedure, shortened: as §1

ETS2 = biological target: T8, ETS2 (Homo sapiens, UniProt P15036 1-469); conditions: protein: recombinant; tags: N-terminal GST; dsDNA, one strand shown
T8 sequence: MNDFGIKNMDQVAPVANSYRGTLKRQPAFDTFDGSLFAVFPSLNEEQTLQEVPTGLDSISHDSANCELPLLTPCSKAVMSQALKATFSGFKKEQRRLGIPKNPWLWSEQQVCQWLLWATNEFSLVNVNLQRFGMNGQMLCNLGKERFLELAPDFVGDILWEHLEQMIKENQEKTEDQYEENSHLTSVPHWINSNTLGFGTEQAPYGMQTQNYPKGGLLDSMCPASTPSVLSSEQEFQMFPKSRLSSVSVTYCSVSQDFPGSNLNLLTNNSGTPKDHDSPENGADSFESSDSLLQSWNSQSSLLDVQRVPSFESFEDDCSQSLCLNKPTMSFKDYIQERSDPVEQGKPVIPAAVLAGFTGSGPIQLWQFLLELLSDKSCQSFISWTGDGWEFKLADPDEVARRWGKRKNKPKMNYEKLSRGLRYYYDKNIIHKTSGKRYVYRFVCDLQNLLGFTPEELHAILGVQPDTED
Procedure, shortened: as §1

SPDEF = biological target: T9, SPDEF (Homo sapiens, UniProt O95238 1-335); conditions: protein: recombinant; tags: N-terminal GST; dsDNA, one strand shown
T9 sequence: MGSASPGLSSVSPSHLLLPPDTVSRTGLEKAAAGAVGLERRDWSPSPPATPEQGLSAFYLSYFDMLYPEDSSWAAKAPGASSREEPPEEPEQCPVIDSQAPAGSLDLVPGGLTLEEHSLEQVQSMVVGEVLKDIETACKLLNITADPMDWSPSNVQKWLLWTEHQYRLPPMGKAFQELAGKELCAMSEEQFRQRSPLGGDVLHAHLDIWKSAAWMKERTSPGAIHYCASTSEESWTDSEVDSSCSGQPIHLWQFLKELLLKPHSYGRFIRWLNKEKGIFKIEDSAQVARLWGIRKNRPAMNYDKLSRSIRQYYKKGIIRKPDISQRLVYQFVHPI
Procedure, shortened: as §1

ETV7 = biological target: T10, ETV7 (Homo sapiens, UniProt Q9Y603 1-341); conditions: protein: recombinant; tags: N-terminal GST; dsDNA, one strand shown
T10 sequence: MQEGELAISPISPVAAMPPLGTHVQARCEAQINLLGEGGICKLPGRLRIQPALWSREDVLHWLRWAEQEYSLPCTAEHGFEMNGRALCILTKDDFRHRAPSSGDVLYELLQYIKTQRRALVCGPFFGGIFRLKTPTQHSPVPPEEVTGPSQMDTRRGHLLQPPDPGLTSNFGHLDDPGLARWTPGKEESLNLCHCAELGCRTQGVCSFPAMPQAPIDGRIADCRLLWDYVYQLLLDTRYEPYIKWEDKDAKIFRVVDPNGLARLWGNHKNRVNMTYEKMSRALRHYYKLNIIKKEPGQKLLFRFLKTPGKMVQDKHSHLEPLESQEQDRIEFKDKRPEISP
Procedure, shortened: as §1

ELF5 = biological target: T11, ELF5 (Homo sapiens, UniProt Q9UKW6-2 1-255); conditions: protein: recombinant; tags: N-terminal GST; dsDNA, one strand shown
T11 sequence: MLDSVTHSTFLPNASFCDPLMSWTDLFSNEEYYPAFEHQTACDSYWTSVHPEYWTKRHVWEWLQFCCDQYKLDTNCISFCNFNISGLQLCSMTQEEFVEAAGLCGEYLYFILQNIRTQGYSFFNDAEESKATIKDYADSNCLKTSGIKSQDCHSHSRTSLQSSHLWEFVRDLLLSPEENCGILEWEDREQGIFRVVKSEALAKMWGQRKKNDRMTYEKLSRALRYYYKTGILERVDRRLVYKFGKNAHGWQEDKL
Procedure, shortened: as §1

ETV3 = biological target: T12, ETV3 (Homo sapiens, UniProt P41162-2 1-143); conditions: protein: recombinant; tags: N-terminal GST; dsDNA, one strand shown
T12 sequence: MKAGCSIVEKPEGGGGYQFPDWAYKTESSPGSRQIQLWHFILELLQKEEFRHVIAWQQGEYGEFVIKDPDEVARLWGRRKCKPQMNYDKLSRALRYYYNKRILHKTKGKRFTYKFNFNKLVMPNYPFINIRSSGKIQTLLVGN
Procedure, shortened: as §1

ETV6 = ETV6 (Homo sapiens, UniProt P41212 1-452); conditions: protein: recombinant; tags: N-terminal GST; dsDNA, one strand shown
Sequence of ETV6 (P41212 whole entry): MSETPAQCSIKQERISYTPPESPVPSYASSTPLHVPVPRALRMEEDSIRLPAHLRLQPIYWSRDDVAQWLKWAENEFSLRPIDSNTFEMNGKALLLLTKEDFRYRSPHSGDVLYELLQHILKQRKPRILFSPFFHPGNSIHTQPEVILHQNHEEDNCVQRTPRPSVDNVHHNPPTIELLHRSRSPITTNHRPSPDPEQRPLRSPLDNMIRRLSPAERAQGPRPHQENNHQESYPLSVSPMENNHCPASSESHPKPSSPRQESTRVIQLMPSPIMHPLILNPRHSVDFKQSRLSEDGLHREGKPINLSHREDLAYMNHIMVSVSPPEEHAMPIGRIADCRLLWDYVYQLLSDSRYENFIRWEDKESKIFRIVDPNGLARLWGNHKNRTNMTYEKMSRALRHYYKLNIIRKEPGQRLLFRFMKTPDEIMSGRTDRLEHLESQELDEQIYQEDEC
Procedure, shortened: as §1

Question: Which binding signal (FEV) does the source give for ATGCTT here?
Answer: 1.2 fold enrichment (6-mer frequency, TF over GST control)

Question: And the binding signal (ETV5)?
Answer: 1.29 fold enrichment (6-mer frequency, TF over GST control)

Question: What about the binding signal (HSF1) of the same sequence?
Answer: 1.23 fold enrichment (6-mer frequency, TF over GST control)

Question: What about the binding signal (SPIC) of the same sequence?
Answer: 1.6 fold enrichment (6-mer frequency, TF over GST control)

Question: And the binding signal (ELF4)?
Answer: 1.3 fold enrichment (6-mer frequency, TF over GST control)

Question: And the binding signal (ELK4)?
Answer: 1.45 fold enrichment (6-mer frequency, TF over GST control)

Question: And the binding signal (ETV2)?
Answer: 1.29 fold enrichment (6-mer frequency, TF over GST control)

Question: What about the binding signal (ELF3) of the same sequence?
Answer: 1.35 fold enrichment (6-mer frequency, TF over GST control)

Question: And the binding signal (CRX)?
Answer: 1.24 fold enrichment (6-mer frequency, TF over GST control)

Question: What about the binding signal (ETV1) of the same sequence?
Answer: 1.3 fold enrichment (6-mer frequency, TF over GST control)

Question: And the binding signal (ERF)?
Answer: 1.27 fold enrichment (6-mer frequency, TF over GST control)

Question: What about the binding signal (ETV3L) of the same sequence?
Answer: 1.36 fold enrichment (6-mer frequency, TF over GST control)

Question: What about the binding signal (ETS2) of the same sequence?
Answer: 1.28 fold enrichment (6-mer frequency, TF over GST control)

Question: What about the binding signal (SPDEF) of the same sequence?
Answer: 1.32 fold enrichment (6-mer frequency, TF over GST control)

Question: What about the binding signal (ETV7) of the same sequence?
Answer: 1.33 fold enrichment (6-mer frequency, TF over GST control)

Question: And the binding signal (ELF5)?
Answer: 1.38 fold enrichment (6-mer frequency, TF over GST control)

Question: What about the binding signal (ETV3) of the same sequence?
Answer: 1.31 fold enrichment (6-mer frequency, TF over GST control)

Question: And the binding signal (ETV6)?
Answer: 1.3 fold enrichment (6-mer frequency, TF over GST control)
